Results: PubChem BioAssay AID2733 (National Center for Advancing Translational Sciences (NCATS), 2010)
Results filed as inconclusive are left out. Where a call stands in place of a potency, no number is given. The source made the active and inactive calls. Calls follow the shape of the dose curve; as a rule, active = well fitted inhibition curve with a large enough effect; inconclusive = small, poorly fitted or top-dose-only effect; inactive = flat fitted curve, though single readings scatter.

Experiment: High Content Assay for Compounds that inhibit the Assembly of the Perinucleolar Compartment: PC3M Cytotoxicity
Description: High Content Assay for Compounds that inhibit the Assembly of the Perinucleolar Compartment
NIH Chemical Genomics Center [NCGC]
NIH Molecular Libraries Probe Centers Network [MLPCN]
Assay Submitter (PI): Sui Huang, Northwestern University, Feinberg School of Medicine, Cell and Molecular Biology, Chicago, Illinois.
The perinucleolar compartment (PNC) is a non-membrane-bound nuclear subdomain that is associated with but structurally distinct from the nucleolus. The PNC is a heritable trait, in which the number of PNCs per cell in daughter cells often mimics that of their mother cells. The PNC is heterogeneous in shape, is stable through interphase, disassembles during mitosis, and reassembles in early G1. The PNC is concentrated with newly synthesized RNA polymerase III (pol III) RNAs (MRP RNA, RNAse P H1 RNA, hY RNAs[hY1, 2, 5], Alu RNA, and SRP [7SL] RNA) and RNA binding proteins (nucleolin, PTB, CUG-BP, KSRP, Raver1, Raver2, and Rod).
Extensive in vitro studies have shown that the PNC is unique to tumor cells and preferentially forms in tumor cells derived from solid tissues. […]
5. Luminescencent signal was detected on a Viewlux CCD based imager (PerkinElmer) with a clear filter and a 30 second integration time. […]

Row | SMILES | Potency
1 | Cc1c2ccncc2c(C)c2c1[nH]c1ccccc12 | 31.6 µM (active)
2 | Cc1ccc(C(O)(C(=O)NNC(=O)CN2CCN(C)CC2)c2ccc(C)cc2)cc1 | inactive
